The structures appear in SMILES notation. Records with an inconclusive call do not appear. Unmarked numbers belong to inactive results. Activity calls are given as the source filed them. Unless noted, calls come from the whole dose curve; as a rule, active = well fitted curve in the direction sought with a large enough effect in the repeat runs; inconclusive = weak or mixed curves; inactive = no such curve, though single readings can be large; an effect the other way counts as inactive or inconclusive.

Chain of Cytochrome P450 2C9 (Homo sapiens) (P11712 whole entry, looked up): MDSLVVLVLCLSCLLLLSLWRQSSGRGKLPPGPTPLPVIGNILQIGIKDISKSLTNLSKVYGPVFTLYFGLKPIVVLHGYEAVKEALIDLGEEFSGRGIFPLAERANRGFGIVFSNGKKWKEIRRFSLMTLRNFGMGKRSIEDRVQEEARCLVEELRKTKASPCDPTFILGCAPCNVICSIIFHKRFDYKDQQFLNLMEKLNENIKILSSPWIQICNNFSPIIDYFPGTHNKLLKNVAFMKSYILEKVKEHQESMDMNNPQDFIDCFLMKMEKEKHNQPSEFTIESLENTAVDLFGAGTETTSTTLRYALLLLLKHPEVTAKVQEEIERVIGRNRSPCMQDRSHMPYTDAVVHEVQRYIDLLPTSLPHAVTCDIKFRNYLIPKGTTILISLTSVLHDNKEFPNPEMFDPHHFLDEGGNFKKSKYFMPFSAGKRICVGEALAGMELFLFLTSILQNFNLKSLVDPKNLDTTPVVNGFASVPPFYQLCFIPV
Chain of Cytochrome P450 2D6 (Homo sapiens) (P10635 whole entry, looked up): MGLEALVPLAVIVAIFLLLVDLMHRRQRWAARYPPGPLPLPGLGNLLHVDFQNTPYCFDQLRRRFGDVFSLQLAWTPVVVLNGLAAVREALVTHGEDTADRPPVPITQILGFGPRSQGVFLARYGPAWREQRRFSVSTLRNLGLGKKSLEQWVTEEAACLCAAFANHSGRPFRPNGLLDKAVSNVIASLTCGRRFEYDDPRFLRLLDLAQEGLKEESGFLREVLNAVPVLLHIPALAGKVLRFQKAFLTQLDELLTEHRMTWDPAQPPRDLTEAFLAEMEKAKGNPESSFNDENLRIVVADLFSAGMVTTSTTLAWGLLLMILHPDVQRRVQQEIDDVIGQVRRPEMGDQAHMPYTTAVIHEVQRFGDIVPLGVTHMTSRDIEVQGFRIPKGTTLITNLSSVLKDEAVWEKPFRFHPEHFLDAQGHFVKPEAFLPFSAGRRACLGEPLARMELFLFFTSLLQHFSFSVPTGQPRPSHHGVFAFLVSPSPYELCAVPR

Tested on in the first experiment: not listed separately
Description: Primary qHTS for small molecule stabilizers of the endoplasmic reticulum resident proteome: Secreted ER Calcium Modulated Protein (SERCaMP) assay (AID 1508630; active = well fitted curve in the direction sought with a large enough effect; an effect the other way counts as inactive or inconclusive; note: % is set by controls: 0 for no effect and ±100 for the full control effect). The settings on record: SH-SY5Y GLuc-SERCaMP (Gaussia luciferase released on ER calcium loss) secretion, thapsigargin, luminescence; series mostly up to 38.4 µM; activity change, negative = inhibition: at the top concentration. In outline: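 GLuc-SERCaMP-expressing SH-SY5Y cells, pretreated 16 h with compound, are challenged with thapsigargin to empty ER calcium stores; after 4 h, coelenterazine is added directly to the medium and luminescence is imaged.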
For `O=C(O)CCC/C=C\C[C@@H]1[C@@H](/C=C/[C@@H](O)COc2cccc(Cl)c2)[C@H](O)C[C@@H]1O`, the activity change, negative = inhibition was -16.6% [at 3.88 µM]. Consider `O=C1CCC(c2ccccc2)(C2CCN(Cc3ccccc3)CC2)C(=O)N1` (centres undefined), for which the “activity change, negative = inhibition” value was -10.3%. Take `O=C(O)c1ccc(NC2OC[C@@H](O)[C@H](O)[C@H]2O)cc1` (some centres undefined): the “activity change, negative = inhibition” value was -7.5%.

Consider `CCC(C)[C@@H](N)C(=O)O` (some centres undefined), for which the “activity change, negative = inhibition” value was -4.82%. As to `CC/C=C\C/C=C\C/C=C\CCCCCCCC(=O)O`, the activity change, negative = inhibition is -26.6% [at 3.88 µM]. As to `Oc1ccc(/C=C/c2cc(O)cc(O)c2)cc1`, the result was inactive. `CN(C)CCCSc1ccccc1NC(=O)/C=C/c1ccccc1`: the “activity change, negative = inhibition” value is -28.9%. `COc1cc(C)c(/C=C/C(C)=C/C=C/C(C)=C/C(=O)O)c(C)c1C`: the “activity change, negative = inhibition” value is -7.72%.

For `COc1ccc2nc(NC(=O)Nc3ccccc3)sc2c1`, the “activity change, negative = inhibition” value was 42.6%.

With `NC[C@H]1O[C@H](O[C@H]2[C@H](O)[C@@H](O[C@H]3O[C@H](CO)[C@@H](O)[C@H](N)[C@H]3O)[C@H](N)C[C@@H]2N)[C@H](N)C[C@@H]1O`, the “activity change, negative = inhibition” value was -16.6%. Turning to `CNC(=O)[C@H](Cc1c[nH]c2ccccc12)NC(=O)[C@@H](CC(=O)NO)CC(C)C`, the “activity change, negative = inhibition” value is -12.2%. On the same count and under the same terms, in the case of `CC(=O)Oc1cccc2c1C(=O)c1c(OC(C)=O)cc(C(=O)O)cc1C2=O` it was -8.25%. `Nc1ccc(N=Nc2ccccc2)c(N)n1`: the result was inactive. As for `CCCCC[C@H](O)/C=C/[C@H]1[C@H](O)CC(=O)[C@@H]1CCCCCCC(=O)O`, the activity change, negative = inhibition is -7.33% [at 3.88 µM].

Turning to `O=C(O)Cc1nn(Cc2ccc(Br)cc2F)c(=O)c2ccccc12`, the “activity change, negative = inhibition” value was -16.8%. In the case of `N#Cc1ccc2c(c1)N(CCCN1CCC(O)CC1)c1ccccc1S2`, the “activity change, negative = inhibition” value was 3.14%.

`NC(=O)c1ccc[n+]([C@@H]2O[C@H](COP(=O)([O-])OP(=O)(O)OC[C@H]3O[C@@H](n4cnc5c(N)ncnc54)[C@H](O)[C@@H]3O)[C@@H](O)[C@H]2O)c1`: the “activity change, negative = inhibition” value was -13.2% [at 13 µM]. For `N[C@H](CC(=O)O)C(=O)O`, the result was inactive. Consider `O=C(O)Cc1cc(I)c(Oc2ccc(O)c(I)c2)c(I)c1`, for which the result was inactive. Same read-out and setting: next, `CC/C=C\C/C=C\C/C=C\C/C=C\C/C=C\C/C=C\CCC(=O)O`: “inactive”.

Tested on in the next experiment: not listed separately
Description: A High-Content qHTS Against Drug Library for the Identification of Small Molecules that Inhibit DYT1 Early Onset Primary Dystonia-Associated Cell Pathology (AID 1645839; calls by dose curve). The settings on record: HEK293 Flp-In EGFP-delE TorsinA, punctate imaging, 48 h; series mostly up to 46.1 µM; % pathology change, negative = correction: at the top concentration. In outline:
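Readout: %pathology, the punctate EGFP-TorsinA distribution from imaging, as the primary channel and cell count as the toxicity counterscreen. HEK293 Flp-In cells expressing delE TorsinA were induced with tetracycline and treated with compound for 48 h.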
Regarding `CN(C)CCCSc1ccccc1NC(=O)/C=C/c1ccccc1`, the “% pathology change, negative = correction” value (“% pathology change” for short) was 5.69%.

With `COc1ccc2nc(NC(=O)Nc3ccccc3)sc2c1`, the “% pathology change” value is -16.1%. As to `O=C(OCc1ccccc1)c1ccc(O)cc1`, the “% pathology change” value was -8.02%. Consider `CC(=O)Oc1cccc2c1C(=O)c1c(OC(C)=O)cc(C(=O)O)cc1C2=O`, for which the “% pathology change” value was 3.69%. For `O=C(O)CCC(=O)c1ccc(-c2ccccc2)cc1`, the “% pathology change” value was 1.19%. For `O=C1c2ccccc2C(=O)c2c1ccc(O)c2O`, the “% pathology change” value was -6.93%.

A further experiment concerns the target Cytochrome P450 2D6 (Homo sapiens) (UniProt P10635). Description: Cytochrome P450 family 2 subfamily D member 6 (CYP2D6) small molecule antagonists: luciferase biochemical (cell-free) qHTS assay (AID 1645840). For activity change, negative = inhibition: % is set by controls: 0 for no effect and ±100 for the full control effect. Note: nearly all actives have a fitted effect of over 55% in size. Note: potency is the fitted concentration of half-maximal effect. The following applies: P450-Glo CYP2D6 enzyme, luciferin luminescence, 1 h; series mostly up to 57.4 µM; activity change, negative = inhibition: at the top concentration. Summed up:
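P450-Glo luminescent screen: recombinant CYP2D6 enzyme–proluciferin substrate mix preincubated with compound 10 min at room temperature, then NADPH regeneration added for 1 h at room temperature. Detection reagent added for 20 min; luciferin light read as relative luminescence units.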
Regarding `CCCCC(O)c1ccccc1` (centres undefined), the “activity change, negative = inhibition” value was 5.2%.

For the compound `O=P(O)(O)OP(=O)(O)O`, the “activity change, negative = inhibition” value is 23.2%. On the same count and under the same terms, in the case of `O=C(OCc1ccccc1)c1cccnc1` it was -21.3%.

Consider `NC(=S)N=Nc1ccc(NN=C(N)N)cc1`, for which the Potency was 10.7 µM (active).

As to `CC(C)=CCC/C(C)=C/CC/C(C)=C/CC/C=C(\C)CC/C=C(\C)CCC=C(C)C`, the “activity change, negative = inhibition” value was -29.3%. `CN(C)CCCSc1ccccc1NC(=O)/C=C/c1ccccc1`: the Potency is 0.347 µM (active). In the case of `C=CC1=C(C(=O)O)N2C(=O)[C@@H](NC(=O)/C(=N\O)c3csc(N)n3)[C@H]2SC1` (stereo in doubt), the “activity change, negative = inhibition” value was 4.29%. Turning to `CC(CC=O)CCCC(C)(C)O` (centres undefined), the “activity change, negative = inhibition” value is -2.84%. With `CCCOc1cc(N)ccc1C(=O)OCCN(CC)CC`, the Potency is 3.38 µM (active). `COc1ccc2nc(NC(=O)Nc3ccccc3)sc2c1`: the “activity change, negative = inhibition” value was -20.6%.

As to `CCN1C(=O)NC(c2ccccc2)C1=O` (centres undefined), the “activity change, negative = inhibition” value was 11.7%.

For `O=S(=O)(O)CC(S)CS` (centres undefined), the “activity change, negative = inhibition” value was -13.3%.

On to `Nc1ccc(N=Nc2ccccc2)c(N)n1`, for which the Potency is 17.4 µM (active). For the compound `CC(=O)Oc1cc(C(F)(F)F)ccc1C(=O)O`, the “activity change, negative = inhibition” value was 12.1%. In the case of `CN1C(=O)OC(C)(C)C1=O`, the “activity change, negative = inhibition” value was 4.96%. For the compound `CN(C)c1ccc(C(=C2C=CC(=[N+](C)C)C=C2)c2c(O)c(S(=O)(=O)[O-])cc3cc(S(=O)(=O)O)ccc23)cc1`, the Potency was 15.1 µM (active). As to `CCN(CC)CCOCCOC(=O)C(CC)(CC)c1ccccc1`, the Potency is 3.01 µM (active). As to `C[C@@](Cc1ccc(O)c(O)c1)(NN)C(=O)O`, the “activity change, negative = inhibition” value is 3.64%.

The target of a further experiment is Cytochrome P450 3A4 (Homo sapiens) (UniProt P08684). Description: Cytochrome P450 family 3 subfamily A member 4 (CYP3A4) small molecule antagonists: luciferase qHTS assay (AID 1645841). Note: nearly all actives have a fitted effect of over 45% in size. The settings on record: P450-Glo CYP3A4 enzyme assay, luciferin luminescence; series mostly up to 57.4 µM; activity change, negative = inhibition: at the top concentration. Summed up: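 P450-Glo CYP3A4 enzyme with proluciferin substrate was preincubated with DMSO-dissolved compounds for 10 min at room temperature. NADPH regeneration solution started a 1 h reaction. Detection reagent stopped it, and luminescence was read after 20 min.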
Chain of Cytochrome P450 3A4 (Homo sapiens) (P08684 whole entry, looked up): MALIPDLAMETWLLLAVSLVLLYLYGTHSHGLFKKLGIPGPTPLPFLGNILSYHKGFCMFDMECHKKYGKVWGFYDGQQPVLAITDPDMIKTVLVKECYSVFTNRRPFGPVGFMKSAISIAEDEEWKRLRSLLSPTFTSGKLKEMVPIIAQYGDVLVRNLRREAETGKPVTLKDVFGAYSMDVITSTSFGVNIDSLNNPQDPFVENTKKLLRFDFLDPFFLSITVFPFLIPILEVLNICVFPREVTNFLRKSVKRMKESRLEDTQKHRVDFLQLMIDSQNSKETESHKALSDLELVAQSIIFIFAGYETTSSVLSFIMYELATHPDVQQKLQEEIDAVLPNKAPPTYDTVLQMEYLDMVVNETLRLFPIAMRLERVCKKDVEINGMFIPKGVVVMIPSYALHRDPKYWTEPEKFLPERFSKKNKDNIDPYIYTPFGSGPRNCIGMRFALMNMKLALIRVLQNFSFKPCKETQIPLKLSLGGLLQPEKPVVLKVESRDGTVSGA
(In general: qHTS replaces the single test concentration by a dilution series.)
In the case of `NC(=S)N=Nc1ccc(NN=C(N)N)cc1`, the “activity change, negative = inhibition” value is 7.18%. Same read-out and setting: next, `C=CC1=C(C(=O)O)N2C(=O)[C@@H](NC(=O)/C(=N\O)c3csc(N)n3)[C@H]2SC1` (stereo in doubt): 30.6%. `CC(=O)Oc1cc(C(F)(F)F)ccc1C(=O)O`: the “activity change, negative = inhibition” value was 36.7%.

For another experiment, the target named is Cytochrome P450 2C9 (Homo sapiens) (UniProt P11712). Description: Cytochrome P450 family 2 subfamily C member 9 (CYP2C9) small molecule antagonists: luciferase biochemical (cell-free) qHTS assay (AID 1645842). For activity change, negative = inhibition: % is set by controls: 0 for no effect and ±100 for the full control effect. Note: nearly all actives have a fitted effect of over 55% in size. Note: potency is the fitted concentration of half-maximal effect. The following applies: P450-Glo CYP2C9 enzyme assay, luciferin luminescence; series mostly up to 57.4 µM; activity change, negative = inhibition: at the top concentration. In outline:
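Luminescence, after 20 min with luciferin detection reagent, reflected CYP2C9 turnover during a 1 h NADPH-driven reaction at 37C. Enzyme-substrate mix contained 0.4% bovine serum albumin and was preincubated with compound 10 min at room temperature.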
Consider `NC(=S)N=Nc1ccc(NN=C(N)N)cc1`, for which the Potency was 15.1 µM (active).

Regarding `CN(C)CCCSc1ccccc1NC(=O)/C=C/c1ccccc1`, the “activity change, negative = inhibition” value is 2.17%.

Turning to `C=CC1=C(C(=O)O)N2C(=O)[C@@H](NC(=O)/C(=N\O)c3csc(N)n3)[C@H]2SC1` (stereo in doubt), the “activity change, negative = inhibition” value is -17.9%. Regarding `COc1ccc2nc(NC(=O)Nc3ccccc3)sc2c1`, the Potency is 13.8 µM (active).

On to `CC(=O)Oc1cccc2c1C(=O)c1c(OC(C)=O)cc(C(=O)O)cc1C2=O`, for which the “activity change, negative = inhibition” value is 2.99%. `Nc1ccc(N=Nc2ccccc2)c(N)n1`: the Potency was 13.8 µM (active). Take `O=C(O)CCC(=O)c1ccc(-c2ccccc2)cc1`: the “activity change, negative = inhibition” value is 0.204%.

The values are drawn from PubChem BioAssay (NCATS).
